Reference: PubChem BioAssay (Tox21)
Records with an inconclusive call do not appear. Where a call stands in place of a potency, no number is given. The source made the active and inactive calls. Calls come from the whole dose curve; as a rule, active = well fitted cell-killing curve with a large enough effect in the repeat runs; inconclusive = weak or mixed curves; inactive = flat fitted curve, though single readings scatter.

Assay: qHTS RealTime-Glo MT Cell Viability Assay in HepG2 cells - 16 hour (AID 1224885); note: nearly all actives have a fitted effect of over 50% in size
Conditions: RealTime-Glo luminescence; series mostly up to 76.8 µM
From the text: U.S. Tox21 Program National Center for Advancing Translational Sciences [NCATS] NIH Chemical Genomics Center [NCGC] U.S. Environmental Protection Agency [EPA] National Institutes of Environmental Health Sciences [NIEHS] National Toxicology Program [NTP] U.S. Food and Drug Administration [FDA] Tox21 Assay Overview: Measure of cell viability is critical in the cell-base assay. Analysis of cell viability is necessary for the characterization of cell responses to cytotoxic drugs and environmental stress. A RealTime-Glo MT Cell Viability Assay to monitor cell viability in real time of continues cell culture during 40 hours of compound treatment was used to screen Tox21 10K library compounds in HepG2 cells. The RealTime-Glo MT Cell Viability Assay is a nonlytic, homogeneous, bioluminescent method to measure cell viability in real time using a simple, plate-based method. The assay involves adding NanoLuc luciferase and a cell-permeant prosubstrate to cells in culture. Viable cells reduce the proprietary prosubstrate to generate a substrate for NanoLuc luciferase. This substrate diffuses from cells into the surrounding culture medium, where it is rapidly used by the NanoLuc Enzyme to produce a luminescent signal. The signal correlates with the number of viable cells, making the assay well suited for cytotoxicity studies.
Tox21 Assay Protocol Summary: The mixture of HepG2 cell suspension and reagents were dispensed at 600cells/6 ul/well in 1536-well tissue culture treated black solid bottom plates using a Multidrop dispenser. After the assay plates were incubated at a 37 C/5% CO2 incubator for 5 hours, 23 nL of compounds dissolved in DMSO, positive and negative controls was transferred to the assay plate by a pintool work station. The plates were incubated at 37 C for 40 hours. The luminescence intensity were measured at 0h, 8h, 16h, 24h, 32h and 40h time points using ViewLux plate reader during compound treatment.
Potency is the fitted concentration of half-maximal effect.

| Structure (SMILES) | Potency |
| --- | --- |
| OC1(c2ccccc2)CCNCC1 | inactive |
| N#CCc1ccc(Cl)cc1Cl | inactive |
| CC[C@]1(O)C[C@H]2CN(CCc3c([nH]c4ccccc34)[C@@](C(=O)OC)(c3cc4c(cc3OC)N(C=O)[C@H]3[C@@](O)(C(=O)OC)[C@H](OC(C)=O)[C@]5(CC)C=CCN6CC[C@]43[C@@H]65)C2)C1 | inactive |
| C=C(C)[C@@H]1CCC2=CCC[C@@H](C)[C@]2(C)C1 | inactive |
| Cc1ccc(CO)cc1 | inactive |
| O=C1NCCN1CCO | inactive |
| C=C1c2cccc(O)c2C(O)=C2C(=O)[C@]3(O)C(O)=C(C(N)=O)C(=O)[C@@H](N(C)C)[C@@H]3[C@@H](O)[C@H]12 | inactive |
| CC(=O)OCC[N+](C)(C)C | inactive |
| CC(C)C=O | inactive |
| Cc1ccco1 | inactive |
| O[C@@H]1CO[C@H]2[C@@H]1OC[C@@H]2O | inactive |
| CNC(=O)c1cnn(-c2nc(N)c3ncn([C@@H]4O[C@H](CO)[C@@H](O)[C@H]4O)c3n2)c1 | inactive |
| O=[N+]([O-])c1ccc(O/N=C/c2cc(Br)c(O)c(Br)c2)c([N+](=O)[O-])c1 | inactive |
| CC(=O)NC1(c2cccc(F)c2)CCN(CC[C@@]2(c3ccc(Cl)c(Cl)c3)CN(c3ccccc3)C(=O)CO2)CC1 | 43.8 µM (active) |
| CCOC(=O)[C@H](CCc1ccccc1)N[C@@H](C)C(=O)N(CC(=O)O)C1Cc2ccccc2C1 | inactive |
| O=C(O)c1cccc(-c2noc(-c3ccccc3F)n2)c1 | inactive |
| CCCCCCCC/C=C\CCCCCCCCO | inactive |
| NC(=O)c1ccncc1 | inactive |
| Cc1ccc(C(C)(C)O)cc1 | inactive |
| CC1(C)O[C@@H]2C[C@H]3[C@@H]4C[C@H](F)C5=CC(=O)C=C[C@]5(C)[C@H]4[C@@H](O)C[C@]3(C)[C@]2(C(=O)CO)O1 | inactive |

| Structure (SMILES) | Potency |
| --- | --- |
| CCCCCCCCN | inactive |
| c1ccc2sc(SN(C3CCCCC3)C3CCCCC3)nc2c1 | inactive |
| COc1ccc(OC(=O)N(CC(=O)O)Cc2ccc(OCCc3nc(-c4ccccc4)oc3C)cc2)cc1 | inactive |
| Cc1cc(O)c(C)c(C)c1O | inactive |
| COc1ccccc1N1CCN(CC(O)COc2cccc3ccccc23)CC1 (stereo not given) | inactive |
| Cc1ccccc1N=C(N)Nc1ccccc1C | inactive |
| CCOc1ccccc1O[C@H](c1ccccc1)[C@H]1CNCCO1 | inactive |
| CC(CC1c2ccccc2CCc2ccccc21)CN(C)C (stereo not given) | inactive |
| CCN(CC)CCNC(=O)COc1ccc(OC)cc1 | inactive |
| Cc1ccc(Cl)c(Nc2ccccc2C(=O)O)c1Cl | inactive |
| Oc1c(I)cc(I)c2cccnc12 | inactive |
| C(=C\c1ccccc1)/c1ccccc1 | inactive |
| CN1CC(=O)N2[C@H](c3ccc4c(c3)OCO4)c3[nH]c4ccccc4c3C[C@@H]2C1=O | inactive |
| O=C1Cc2ccccc2N1c1c(Cl)cccc1Cl | inactive |
| NCCNCCO | inactive |
| CC1=Nc2ccc3ccccc3c2C1(C)C | inactive |
| O=c1c(O)c(-c2ccc(O)cc2)oc2cc(O)cc(O)c12 | inactive |
| CN1C(=O)OC(C)(C)C1=O | inactive |
| CCCCN(CCN(CCCC)C(=O)N1CCOCC1)C(=O)N1CCOCC1 | inactive |
| O=C(/C=C/c1ccccc1)OCCc1ccccc1 | inactive |
